Source: PubChem BioAssay (Tox21)
“And” between values parts separate entries of the source, which are not always exact repeats. Equal entries are not always repeated. Results filed as inconclusive are left out. Entries that show only a call come without a potency. Some compounds were tested as several samples or in several runs, with calls that do not always agree. The source made the active and inactive calls. Calls follow the shape of the dose curve; as a rule, active = well fitted cell-killing curve with a large enough effect in the repeat runs; inconclusive = weak or mixed curves; inactive = flat fitted curve, though single readings scatter.

assay: qHTS assay to identify small molecule antagonists of the estrogen related receptor (ERR) signaling pathway from Tox21 library - cell viability counter screen (AID 1224834); conditions: ERR reporter cells viability, CellTiter-Fluor, 17.5 h; series mostly up to 92.4 µM; viability change, negative = cytotoxic: at the top concentration; also: nearly all actives have a fitted effect of over 30% in size
From the text: National Center for Advancing Translational Sciences [NCATS]
NIH Chemical Genomics Center [NCGC]
U.S. Environmental Protection Agency [EPA]
National Institutes of Environmental Health Sciences [NIEHS]
National Toxicology Program [NTP]
U.S. Food and Drug Administration [FDA]
Estrogen related receptors (ERRs), the first orphan nuclear receptors discovered, play an important role in the control of cellular energy metabolism. ERRs are required for high-energy production in response to the environmental challenges. ERR-alpha was also identified as an adverse marker for breast cancer progression; ERR-alpha-positive tumors have a poor prognosis. To screen and to identify environmental compounds that perturb the ERR signaling pathways could provide valuable information for potential therapeutic or preventive measures in the treatment of metabolic disease. To differentiate true ERR antagonists or agonist from cytotoxic substances, the assay is multiplexed with cell viability assay.
Tox21 Assay Protocol Summary:
The ERR cells were dispensed at 2,000 cells/5 ul/well in 1536-well white plates using a Multidrop dispenser. After the assay plates were incubated at a 37 C/5% CO2 incubator for 6 hours, 23 nL of compounds dissolved in DMSO, positive and negative controls or DMSO only was transferred to the assay plate by a pin tool. The plates were incubated at 37 C for 17.5 hours. 1 ul/well of CellTiter-Fluor reagent was added into the assay plates using a Flying Reagent Dispenser. After 30-minute incubation at 37 C/5% CO2, the fluorescence intensity in the plates was measured using a ViewLux plate reader.
Potency is read from the fitted curve at half-maximal effect.

Structure (SMILES) | Potency | viability change, negative = cytotoxic
COc1ccccc1N | inactive | –
CC[N+](CC)(CC)CC | inactive | –
Nc1ccc(-c2ccc(N)cc2)cc1 | inactive | –
O=P1(N(CCCl)CCCl)NCCCO1 (stereo not given) | inactive | –
Nc1ccc(-c2ccc(N)c(Cl)c2)cc1Cl | 54.5 µM (active) | –
Cc1cc(Cl)ccc1N | inactive | –
CCCCCCCCCCn1cc[n+](C)c1 | inactive and 8.62 µM (active) | –
CCCC[N+]1(C)CCCCC1 | inactive | –
Cc1cc(Cl)ccc1OCC(=O)O | inactive | –
CCCCCCCCCCCCCC[P+](CCCCCC)(CCCCCC)CCCCCC | 17.3 µM (active) and 24.5 µM (active) | –
C[C@]12CCC(=O)C=C1CC[C@@H]1[C@@H]2CC[C@]2(C)C(=O)CC[C@@H]12 | – | -3.89% [at 42.5 µM] (inactive)
CCC(=O)C(CC(C)N(C)C)(c1ccccc1)c1ccccc1 (stereo not given) | – | -8.91% [at 42.5 µM] (inactive)
CCCCn1cc[n+](C)c1 | inactive | –
O=c1nc(O)n(Cl)c(=O)n1Cl | inactive | –
Cc1cc(-c2ccc(N)c(C)c2)ccc1N | inactive | –
Oc1cccc2cccnc12 | 2.74 µM (active) and 2.43 µM (active) and inactive | –
CCCC[N+]1(C)CCCC1 | inactive | –
CNC | inactive | –
O=C(O)c1nc(Cl)ccc1Cl | inactive | –
N#CS | inactive | –

Structure (SMILES) | Potency | viability change, negative = cytotoxic
O=C(O)CC(O)(CC(=O)O)C(=O)O | inactive | –
O=c1[nH]c(=O)n(Cl)c(=O)n1Cl | inactive | –
O=C(O)C(Cl)(Cl)Cl | inactive | –
O=[N+]([O-])c1ccccc1O | inactive | –
CC[n+]1ccccc1 | inactive and 30.4 µM (active) | –
O=[N+]([O-])O | inactive | –
CCCCCCn1cc[n+](C)c1 | inactive | –
CCCCn1cc[n+](C)c1C | inactive | –
COP(=O)(OC)OC=C(Cl)Cl | inactive | –
O=C(O)C(Cl)Cl | inactive | –
CCOP(=S)(OCC)Oc1ccc2c(C)c(Cl)c(=O)oc2c1 | – | 0.234% [at 42.5 µM] (inactive)
CCn1cc[n+](C)c1C | inactive | –
CC[N+]1(C)CCCC1 | inactive | –
CCCn1cc[n+](C)c1 | inactive | –
C[N+](C)(C)Cc1ccccc1 | inactive | –
CCCC[n+]1ccccc1C | inactive | –
O=C(O)c1ccccc1O | inactive | –
OCCOc1ccccc1 | inactive | –
Oc1ccccc1-c1ccccc1 | inactive | –
CCNc1nc(Cl)nc(NCC)n1 | inactive | –
